Assay [1] in a line: A CellTox Green Cytotoxicity Assay to monitor cytotoxicity in HepG2 cells - 0 hour (AID 1224882). Note: nearly all actives have a fitted effect of over 35% in size. The method in brief:
(§1)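 Real-time cytotoxicity: fluorescence of a cell-impermeant cyanine dye binding DNA of dead HepG2 cells, measured repeatedly (0–40 h) during compound exposure at 37 C. Cells seeded 600/well with reagent, dosed after 5 h.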

Assay [2] can be described thus: A CellTox Green Cytotoxicity Assay to monitor cytotoxicity in HepG2 cells - 32 hour (AID 1224883). Note: nearly all actives have a fitted effect of over 50% in size. In short, it runs like this:
as §1

Assay [3] is described as follows: A CellTox Green Cytotoxicity Assay to monitor cytotoxicity in HEK293 cells - 8 hour (AID 1224884). Note: nearly all actives have a fitted effect of over 35% in size. The method in brief:
(§2)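 Fluorescence from a DNA-binding dye excluded by viable cells was measured repeatedly in the same HEK293 wells (600 cells/well) during continuous compound exposure at 37 C. Each assay gives one read point: 0, 8, 16, 24, 32 or 40 h.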

A short description of assay [4]: qHTS RealTime-Glo MT Cell Viability Assay in HEK293 cells - 24 hour (AID 1224886). Note: nearly all actives have a fitted effect of over 50% in size. Note: potency is the fitted concentration of half-maximal effect. In short, it runs like this:
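Quantitative high-throughput screen of the Tox21 10K library in HEK293: cells and RealTime-Glo reagents plated together, compound added at 5 h, luminescence monitored through 40 h at 37 C.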

Assay [5] is described as follows: qHTS RealTime-Glo MT Cell Viability Assay in HEK293 cells - 8 hour (AID 1224887). Note: nearly all actives have a fitted effect of over 50% in size. Note: potency is the fitted concentration of half-maximal effect. The method in brief: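 Luminescence, which tracks viable cell number through reduction of the prosubstrate to a NanoLuc substrate, was read over continuous 37 C culture. Cells (600/well) were premixed with reagent and rested 5 h before 23 nL of compound in DMSO was pinned.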
The nature of assay [6]: qHTS RealTime-Glo MT Cell Viability Assay in HepG2 cells - 0 hour (AID 1224889). Note: nearly all actives have a fitted effect of over 50% in size. In short, it runs like this: (§3)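 Compound treatment began 5 h after plating HepG2 cells (600/well) with NanoLuc luciferase and prosubstrate. Plates stayed at 37 C for 40 h; luminescence was captured at six time points, 0 h through 40 h.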
The nature of assay [7]: A CellTox Green Cytotoxicity Assay to monitor cytotoxicity in HepG2 cells - 8 hour (AID 1224890). Note: nearly all actives have a fitted effect of over 45% in size. The method in brief:
as §1

Assay [8] is described as follows: qHTS assay to identify small molecule antagonists of the estrogen receptor alpha (ER-alpha) signaling pathway using the BG1 cell line in the presence of 0.1 nM 17-beta-estradiol - cell viability counter screen (AID 1259241). Note: nearly all actives have a fitted effect of over 40% in size. Note: potency is the fitted concentration of half-maximal effect. In short, it runs like this: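 VM7Luc4E2 cells (endogenous ER-alpha, 4×ERE-luciferase), hormone-starved 5 days in charcoal-stripped FBS, were treated with compounds plus 0.1 nM 17beta-estradiol for 22 hr at 37C; viability read in same wells as CellTiter-Fluor live-cell protease fluorescence.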

Assay [9] deals with Estrogen receptor (Homo sapiens) (UniProt P03372). As to the kind of experiment: qHTS assay to identify small molecule antagonists of the estrogen receptor alpha (ER-alpha) signaling pathway using the BG1 cell line in the presence of 0.1 nM 17-beta-estradiol (AID 1259244). Note: nearly all actives have a fitted effect of over 50% in size. Note: potency is the fitted concentration of half-maximal effect. The method in brief:
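Luciferase luminescence (ONE-Glo, 30 min at room temperature) was read after 22 hr at 37C exposure to compounds plus 17beta-estradiol at 0.1 nM final. Cells were VM7Luc4E2 with endogenous ER-alpha and an ERE-driven luciferase, pre-cultured 5 days in hormone-depleted medium.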

Assay [10] can be described thus: qHTS assay to identify small molecule HDAC inhibitors (AID 1259364). Note: nearly all actives have a fitted effect of over 45% in size. Note: potency is the fitted concentration of half-maximal effect. In short, it runs like this: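 Luminescence read after 30 min room-temperature HDAC-Glo incubation measures cellular class I/II HDAC activity. Compounds were applied for 2 hr at 37 C to HCT-116 wild-type cells seeded the day before.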
Assay [11] is described as follows: qHTS assay to identify small molecule agonists of the sonic hedgehog signaling (Shh) pathway - cell viability counter screen (AID 1259366). Note: nearly all actives have a fitted effect of over 50% in size. Note: potency is the fitted concentration of half-maximal effect. The method in brief:
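NIH/3T3-derived 3T3 Gli1-Luc cells (stable Gli1-responsive firefly luciferase reporter) were seeded, rested 4 hr at 37 C/5% CO2, then exposed to compounds in DMSO for 24 hr; viability was read by CellTiter-Fluor fluorescence in the same wells.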

Assay [12] can be described thus: A CellTox Green Cytotoxicity Assay to monitor cytotoxicity in HEK293 cells - 32 hour (AID 1224881). Note: nearly all actives have a fitted effect of over 40% in size. Note: potency is the fitted concentration of half-maximal effect. The method in brief: as §2
Assay [13] in a line: qHTS RealTime-Glo MT Cell Viability Assay in HepG2 cells - 16 hour (AID 1224885). Note: nearly all actives have a fitted effect of over 50% in size. The method in brief: as §3
Assay [14] is described as follows: A CellTox Green Cytotoxicity Assay to monitor cytotoxicity in HEK293 cells - 16 hour (AID 1224888). Note: nearly all actives have a fitted effect of over 35% in size. In short, it runs like this: as §2
Assay [15] in a line: qHTS assay to identify small molecule antagonists of the androgen receptor (AR) signaling pathway using the MDA cell line in the presence of 0.5 nM R1881 - cell viability counter screen (AID 1259242). Note: nearly all actives have a fitted effect of over 45% in size. In short, it runs like this:
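Live-cell protease activity was measured by CellTiter-Fluor fluorescence after 30 min. Before that, MDA-kb2 MMTV-luciferase cells had 16 hr at 37C without CO2, exposed to test compounds and 0.5 nM R1881 final.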

Assay [16] is described as follows: qHTS assay to identify small molecule HDAC inhibitors - cell viability counter screen (AID 1259365). In short, it runs like this:
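Wild-type HCT-116 cells were seeded at 1,500 per well, incubated overnight at 37 C, then exposed to compounds in DMSO for 2hr. Viability was read by CellTiter-Glo luminescence after 30min at room temperature.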

The nature of assay [17]: qHTS assay to identify small molecule agonists of the sonic hedgehog signaling (Shh) pathway (AID 1259368; calls by dose curve; note: series mostly up to about 92 µM; nearly all actives have a fitted effect of over 15% in size). In short, it runs like this:
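Luminescence was read after 30 min at room temperature with luciferase reagent. Before that, 3T3Gli1-Luc cells (NIH/3T3 clone, stable Gli1-Luc reporter; 2,000/well) were exposed to compounds for 24 hr at 37C, 5% CO2, compounds being added 4 hr post-plating.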

Assay [18] concerns the target Androgen receptor (Homo sapiens) (UniProt P10275). As to the kind of experiment: qHTS assay to identify small molecule antagonists of the androgen receptor (AR) signaling pathway using the MDA cell line in the presence of 0.5 nM R1881 (AID 1259243). Note: nearly all actives have a fitted effect of over 50% in size. In short, it runs like this: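 Luminescent reporter readout (ONE-Glo, 30 min, room temperature) after 16 hr co-treatment of MDA-kb2 cells with test compounds and 0.5 nM R1881 final, at 37C without CO2. The MMTV-driven luciferase responds to both AR and GR.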

Assay [19] is described as follows: qHTS assay to identify small molecule antagonists of the sonic hedgehog signaling (Shh) pathway - cell viability counter screen (AID 1259367). Note: nearly all actives have a fitted effect of over 55% in size. In short, it runs like this:
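Conditioned medium drove Shh signaling in 3T3 Gli1-Luc cells exposed to compounds at 37C and 5% CO2. Viability was determined from CellTiter-Fluor fluorescence, with reagent incubated 1 hr after 23 hr of treatment.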

A short description of assay [20]: qHTS assay to identify small molecule phospholipidosis (PLD) inducers (AID 1259344; active = well fitted curve in the direction sought with a large enough effect; an effect the other way counts as inactive or inconclusive). In short, it runs like this: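 After 4 h attachment on collagen I, HepG2 cells were dosed with compound alongside LipidTOX Red, kept 24 h at 37 C, fixed, and imaged for lamellar phospholipid pits.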

Drawing on PubChem BioAssay (Tox21), this text covers Potency and outcome for twelve compounds.

Values joined by “and” are separate entries in the source; they are usually repeats but may differ in a detail not shown here. Equal values may be shown once. Records with an inconclusive call do not appear. Active and inactive are the calls of the source. Unless noted, calls come from the whole dose curve; as a rule, active = well fitted curve in the direction sought with a large enough effect in the repeat runs; inconclusive = weak or mixed curves; inactive = no such curve, though single readings can be large; an effect the other way counts as inactive or inconclusive.

Sequence of Estrogen receptor (Homo sapiens) (P03372 whole entry, looked up): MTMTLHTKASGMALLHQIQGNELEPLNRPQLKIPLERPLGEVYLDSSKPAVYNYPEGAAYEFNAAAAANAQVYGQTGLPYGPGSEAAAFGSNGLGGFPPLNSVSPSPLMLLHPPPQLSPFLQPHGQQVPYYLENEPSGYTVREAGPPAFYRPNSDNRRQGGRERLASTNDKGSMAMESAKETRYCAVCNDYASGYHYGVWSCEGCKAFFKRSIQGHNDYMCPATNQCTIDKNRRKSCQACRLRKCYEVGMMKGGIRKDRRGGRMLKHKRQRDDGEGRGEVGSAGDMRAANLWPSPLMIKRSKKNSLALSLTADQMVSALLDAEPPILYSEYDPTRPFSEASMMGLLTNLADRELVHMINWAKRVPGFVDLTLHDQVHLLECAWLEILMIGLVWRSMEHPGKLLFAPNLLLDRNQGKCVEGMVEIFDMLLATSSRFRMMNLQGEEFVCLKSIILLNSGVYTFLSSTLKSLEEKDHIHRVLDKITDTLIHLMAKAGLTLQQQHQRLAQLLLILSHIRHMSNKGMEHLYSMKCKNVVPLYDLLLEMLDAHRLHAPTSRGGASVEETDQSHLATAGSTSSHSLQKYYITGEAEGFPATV
Sequence of Androgen receptor (Homo sapiens) (P10275 whole entry, looked up): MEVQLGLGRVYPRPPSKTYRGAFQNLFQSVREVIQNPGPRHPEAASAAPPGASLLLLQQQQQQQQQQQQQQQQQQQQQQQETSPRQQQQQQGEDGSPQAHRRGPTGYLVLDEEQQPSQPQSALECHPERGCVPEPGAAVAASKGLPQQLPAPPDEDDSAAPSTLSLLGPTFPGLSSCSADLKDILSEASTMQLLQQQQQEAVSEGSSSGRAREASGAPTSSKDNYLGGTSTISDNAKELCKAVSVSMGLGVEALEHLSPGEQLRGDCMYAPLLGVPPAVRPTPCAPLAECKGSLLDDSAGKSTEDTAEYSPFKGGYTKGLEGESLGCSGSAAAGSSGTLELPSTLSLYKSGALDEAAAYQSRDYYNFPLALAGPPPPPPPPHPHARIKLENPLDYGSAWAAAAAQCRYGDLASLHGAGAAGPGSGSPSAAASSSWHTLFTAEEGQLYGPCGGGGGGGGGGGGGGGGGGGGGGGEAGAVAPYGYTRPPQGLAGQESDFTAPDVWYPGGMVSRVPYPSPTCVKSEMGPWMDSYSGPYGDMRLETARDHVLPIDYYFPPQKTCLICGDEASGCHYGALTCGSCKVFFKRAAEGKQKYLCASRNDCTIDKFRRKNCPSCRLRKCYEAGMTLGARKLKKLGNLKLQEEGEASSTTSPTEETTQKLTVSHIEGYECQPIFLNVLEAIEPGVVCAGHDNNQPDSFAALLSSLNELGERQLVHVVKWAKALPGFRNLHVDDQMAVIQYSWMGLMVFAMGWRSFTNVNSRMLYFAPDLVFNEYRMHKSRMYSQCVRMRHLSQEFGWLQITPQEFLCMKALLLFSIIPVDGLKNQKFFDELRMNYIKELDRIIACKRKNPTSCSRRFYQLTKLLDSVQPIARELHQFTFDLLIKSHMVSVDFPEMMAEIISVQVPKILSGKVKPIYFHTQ

As to `CN(C)c1ccc(N)cc1`, the Potency entry in assay [1], in assay [2], in [3], in assay [6] and in [7] was “inactive” in each case. Further, the Potency in assay [4] is 42.6 µM (active); in assay [5], 24 µM (active); in [8] it was 47.4 µM (active); in assay [9], 29.9 µM (active); in [10], 23.7 µM (active); in assay [11], 53.2 µM (active).

Regarding `C[C@]12Cc3cn[nH]c3C[C@@H]1CC[C@@H]1[C@@H]2CC[C@@]2(C)[C@H]1CC[C@]2(C)O`, the Potency result in assay [12], in [3], in [13], in assay [5], in assay [14] and in [6] was “inactive” in each case. In addition, the Potency entry in [7], in assay [8], in assay [15], in [10], in assay [16] and in assay [11] was “inactive” in each case. Besides, the Potency result in [17] was “inactive”.

Consider `O=C(NC(=O)c1ccccc1Cl)Nc1ccc(OC(F)(F)F)cc1`, for which the Potency result in assay [12], in assay [2], in [3], in assay [13], in [5] and in [14] was “inactive” each time. Besides, the Potency result in [6], in assay [7], in [8], in assay [15], in assay [18] and in [16] was “inactive” throughout. Besides, the Potency result in [19] and in assay [17] was “inactive” in each case.

`c1ccc(N=NNc2ccccc2)cc1`: the Potency in assay [12] is 50.7 µM (active) and 43.6 µM (active); in assay [5], 50.7 µM (active). The Potency result in assay [3], in assay [4], in assay [14], in assay [6], in [7] and in assay [8] was “inactive” throughout. Also, the Potency entry in assay [15], in [9], in [16], in assay [19] and in [17] was “inactive” throughout.

As to `CC(=O)[O-].CC(=O)[O-].O.O.O.[Pb+2]`, the Potency result in assay [12], in assay [2], in assay [3], in [13], in assay [5] and in [14] was “inactive” each time. Further, the Potency entry in assay [6], in [7], in [8], in [15], in assay [16] and in [11] was “inactive” throughout. Moreover, the Potency result in assay [19] and in assay [17] was “inactive” in each case.

For `C=CCOC(=O)c1ccccc1N`, the Potency entry in assay [2], in assay [3], in assay [13], in assay [4], in assay [6] and in [7] was “inactive” in each case. Besides, the Potency entry in assay [8], in assay [15], in [9], in [10], in [16] and in assay [11] was “inactive” each time. Besides, the Potency entry in assay [19] and in assay [17] was “inactive” each time.

As to `C[C@]12CC[C@H]3[C@@H](CCC4=CC(=O)CC[C@@H]43)[C@@H]1CC[C@@H]2OC(=O)CCc1ccco1`, the Potency entry in assay [1], in [2], in assay [3], in assay [13], in assay [4] and in assay [5] was “inactive” each time. In addition, the Potency entry in assay [6], in assay [7], in assay [8], in assay [15], in assay [18] and in assay [10] was “inactive” in each case. For the same compound, the Potency result in [16], in [19] and in assay [17] was “inactive” in each case.

For `COc1ccc2c3c1O[C@H]1[C@H](O)CC[C@H]4[C@@H](C2)N(C)CC[C@@]341`, the Potency result in assay [1], in assay [2], in assay [3], in [13], in assay [4] and in assay [5] was “inactive” in each case. Further, the Potency entry in assay [14], in assay [6], in assay [7], in assay [8], in assay [15] and in [16] was “inactive” in each case. Also, the Potency entry in assay [11], in assay [19] and in assay [17] was “inactive” each time. Moreover, the compound was called inactive in assay [20].

For `CC(C)N(C(=O)SC/C(Cl)=C/Cl)C(C)C`, the Potency in assay [12] is 39.2 µM (active). For the same compound, the Potency result in assay [2], in assay [3], in assay [13], in assay [14], in assay [6] and in assay [7] was “inactive” throughout. Besides, the Potency result in [8], in [15], in assay [9], in assay [16], in [11] and in assay [19] was “inactive” each time. In addition, the Potency entry in assay [17] was “inactive”.

In the case of `Cc1cccc(Cc2cnc[nH]2)c1C`, the Potency result in assay [12], in assay [3], in assay [13], in assay [4], in assay [5] and in [14] was “inactive” in each case. For the same compound, the Potency result in assay [6], in [8], in assay [15], in assay [9], in [10] and in assay [16] was “inactive” in each case. Further, the Potency result in [11], in assay [19] and in assay [17] was “inactive” in each case. Besides, the outcome in assay [20] was inactive.

For the compound `ClSC(Cl)(Cl)Cl`, the Potency result in assay [12], in [2], in [3], in assay [13], in assay [5] and in assay [14] was “inactive” each time. The Potency entry in assay [6], in assay [7], in [8], in assay [15], in assay [9] and in assay [10] was “inactive” in each case. Moreover, the Potency entry in assay [16], in [11], in [19] and in assay [17] was “inactive” throughout.

`COc1nc(C)nc(NC(=O)NS(=O)(=O)c2ccccc2Cl)n1`: the Potency result in [12], in assay [2], in assay [3], in assay [13], in [5] and in assay [6] was “inactive” in each case. In addition, the Potency result in [7], in [8], in assay [15], in assay [9], in assay [10] and in assay [16] was “inactive” each time. In addition, the Potency result in assay [11], in [19] and in [17] was “inactive” each time.
